Shown are actives, neighbours in structure and some others; about 1.4% of the full set was active somewhere.
pAkt inh – Akt phosphorylation inhibition; Neuro2A IGF-stimulated pAkt S473 HTRF, 20 min; active compounds read low; activity change, % for hits at 50 µM; 360,000 tested, 0.32% active; AID 651550; in the data active means activity change below about -80%; inconclusive means mostly about -51% to -80%; further: on the % scale 0 is the no-effect control and ±100 the full control effect
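Neuro2A cells (4,500/well, DMEM with 0.5% FBS) were treated with compound at a single 50 µM final concentration, stimulated with 6 nM IGF for 20 min at 37 °C, and lysed. Phospho-Akt Ser473 was read by HTRF as 665/615 ratio ×10^4.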
S-ASM inh – human S-ASM enzyme inhibition | P17405 | placental ASM, HMU-PC fluorogenic substrate, 60 min | Potency, µM (series often up to 57.5 µM), without a hit: at the top dose activity change, negative = inhibition, most hits filed as inhibitors | 340,000 tested, 0.006% active | AID 504937; further: potency means the concentration at half of the fitted maximal effect
Target sequence (P17405 47-631 limits assumed): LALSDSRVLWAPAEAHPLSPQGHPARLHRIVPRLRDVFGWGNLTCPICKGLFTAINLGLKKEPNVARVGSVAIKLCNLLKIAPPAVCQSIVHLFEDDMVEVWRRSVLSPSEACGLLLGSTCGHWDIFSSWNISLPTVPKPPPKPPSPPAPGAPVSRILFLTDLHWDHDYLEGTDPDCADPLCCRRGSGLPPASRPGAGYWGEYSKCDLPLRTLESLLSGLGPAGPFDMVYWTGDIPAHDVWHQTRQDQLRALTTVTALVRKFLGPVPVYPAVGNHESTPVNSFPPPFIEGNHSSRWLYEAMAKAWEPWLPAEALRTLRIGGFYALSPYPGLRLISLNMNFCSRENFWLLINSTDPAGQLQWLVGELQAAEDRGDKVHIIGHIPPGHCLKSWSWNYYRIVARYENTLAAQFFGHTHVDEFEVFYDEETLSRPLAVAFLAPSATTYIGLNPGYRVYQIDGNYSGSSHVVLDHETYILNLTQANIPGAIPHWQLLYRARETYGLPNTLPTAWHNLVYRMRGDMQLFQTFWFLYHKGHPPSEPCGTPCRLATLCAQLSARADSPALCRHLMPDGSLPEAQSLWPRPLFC
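HMU-PC0 cleavage (9 uM final) by human placental ASM, 60 min at 37 °C following 10 min compound exposure at RT; stopped at pH 10, fluorescence Ex 386/Em 447 nm.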
Vif-A3F inh – blocks the Vif interaction with APOBEC3F; HeLa A3F-eYFP + Vif (tagged APOBEC3F with the HIV-1 protein that degrades it), YFP fluorescence increase; 390,000 tested, 0.2% active; Potency, µM (titrated, usually from 46.1 µM), inactives show top-dose activity, negative = active; further: potency means the concentration at half of the fitted maximal effect; % of control where 0% means no effect; nearly all actives have a fitted effect of over 65% in size
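Fluorescence increase (Ex 488/Em 500-530) after overnight compound treatment at 37 deg C flags inhibition of Vif-driven A3F-eYFP loss in stable HeLa A3F-eYFP/Vif cells seeded overnight beforehand.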
TSG101-PTAP inh – blocks PTAP/TSG101 interaction to inhibit HIV-1 budding; Q99816; Fluorescence polarization, FITC-PTAP peptide / Tsg101 binding; Potency, µM (top dose mostly 115 µM), for inactives: at the highest dose activity change, negative = inhibition, most hits filed as inhibitors; 340,000 tested, under 10 active; AID 493005; active means well fitted inhibition curve with a large enough effect in the main read-out, with a control signal flat, not every such curve was filed as active; inconclusive means small, poorly fitted or top-dose-only effect, or effect the other way, or a change in a side signal; inactive means no such curve, though single readings can be large or run the other way; further: potency means the concentration at half of the fitted maximal effect; % of control where 0% means no effect
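Fluorescence anisotropy tracks displacement of a FITC-tagged PTAP peptide (50 nM) from the Tsg101 binding domain (10 uM), following a 20 min room-temperature incubation at pH 7.5.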
Vif-A3G inh – Vif-A3G binding inhibition; 410,000 tested, 0.076% active; Q9HC16; AID 602310; HeLa A3G-eYFP + Vif (tagged APOBEC3G with the HIV-1 protein that degrades it), YFP fluorescence, overnight; Potency, µM (doses to about 46.1 µM), inactives show at the top dose activity, negative = active, most hits filed as inhibitors; further: potency means the concentration at half of the fitted maximal effect; on the % scale 0 is the no-effect control and ±100 the full control effect; nearly all actives have a fitted effect of over 60% in size
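HeLa cells stably expressing Vif and C-terminally eYFP-tagged A3G, seeded overnight at 37 deg C, then exposed to compound by pintool overnight at 37 deg C. Rise in yellow fluorescence (Ex 488/Em 500-530, Acumen) marks blocked Vif-driven A3G degradation.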
12-LOX inh – inhibitors of human 12S-lipoxygenase ALOX12. P18054. purified 12hLO, xylenol orange hydroperoxide absorbance. Potency, µM (highest dose often 108 µM), for the others: at the highest dose activity change, negative = inhibition, hits mostly inhibitors. 580,000 tested, 1.1% active. AID 1671190; further: potency means the concentration at half of the fitted maximal effect; on the % scale 0 is the no-effect control and ±100 the full control effect
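Purified human 12hLO (150 nM final) in 25 mM Hepes, 0.01% Triton X-100, pH 7.0 was preincubated 15 min at room temperature with compound. Then 40 uM arachidonic acid was added, 30 min. Hydroperoxide was read by Fe-XO absorbance ratio 573/405 nm.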
Active calls of the source: *; i = inactive; ? = inconclusive; . = no result given; [ ] = remark or other dose. Unless noted, the call rests on the fitted dose curve; in most records, active means well fitted curve in the direction sought with a large enough effect; inconclusive means small, poorly fitted or top-dose-only effect, or another doubt; inactive means no such curve, though single readings can be large; an effect the other way counts as inactive or inconclusive.

SMILES	pAkt inh	S-ASM inh	Vif-A3F inh	TSG101-PTAP inh	Vif-A3G inh	12-LOX inh
COc1ccccc1-n1cnnc1SCC(=O)NC1CCCC1	i	1%	-2%	0%	1%	-3%
Fc1ccc(CNC(=S)NCc2ccccc2)cc1	i	-1%	-3%	-8%	0%	?
CCNc1cc(N2CCC(CCC(=O)N3CCCN(c4ncccn4)CC3)CC2)ncn1	.	.	.	.	.	15%
COc1ccccc1CNC(=O)c1ccc(Nc2nc3ccccc3n3nnnc23)cc1	.	.	22µM*	.	-28%	-2%
Cc1ccc(NC(=O)c2ncoc2-c2cccc(C)c2)cc1	.	.	.	.	.	-21%
Cc1ccccc1Cc1c(C)nc2c(C(=O)N3CCN(Cc4ccc5c(c4)OCO5)CC3)cnn2c1C	i	1%	-14%	-1%	4%	-21%
COc1cc(NC(=S)Nc2cccc(C)n2)cc(OC)c1OC	i	3%	-3%	-4%	1%	-11%
CN(C)CCN(C(=O)/C=C/c1cccs1)c1nc2c(F)cc(F)cc2s1	i	-4%	11µM*	10%	-18%	?
COc1cccc(NC(=O)CCC[C@H]2NC[C@@H]3C[C@H]2CN(Cc2ccccc2)C3)c1	.	.	.	.	.	0%
COc1cc(-n2c(C)nc3cc(C(=O)N4CCOCC4)ccc32)cc(OC)c1OC	-114%*	1%	-8%	-11%	1%	0%
Cc1cccc(C(=O)NC(=S)NNC(=O)c2ccc(Cl)cc2)c1	i	3%	-8%	-1%	0%	28µM*
CC(/C=C/c1ccccc1)=N\NC(=O)c1ccc(C(C)(C)C)cc1	.	.	.	.	.	53%
CC(=O)n1cc([C@@H]2C=C(C(=O)N3CCN(C)CC3)O[C@H](OCc3ccc(CO)cc3)C2)c2ccccc21	i	8%	-1%	0%	-1%	-56%
C=CCn1c(SCC(=O)N2c3ccccc3Sc3ccccc32)nnc1-c1ccco1	i	-3%	7%	-2%	-3%	22µM*
CCOC(=O)c1c(NC(=O)C(=O)NCc2ccco2)sc2c1CC(C)(C)OC2	.	.	.	.	.	5%
CCc1nnc(Cn2cnc3scc(-c4ccc(C)cc4)c3c2=O)o1	.	.	.	.	.	5%
Cc1cc(C)c2nc(NC(=O)c3ccc(S(=O)(=O)N4CCC(C)CC4)cc3)sc2c1	.	.	0%	.	-5%	0%
O=C1CC(c2ccc(O)c(O)c2)Oc2cc(O)cc(O)c21 (stereo not drawn)	i	1%	10%	-4%	-5%	6.3µM*
CC1=C([N+](=O)[O-])C(c2ccc(O)c(O)c2)NC(=O)N1 (stereo not drawn)	i	3%	-2%	1%	-1%	28µM*
O=C(Cc1ccc(Cl)cc1)NC1CCN(c2cc(-c3cccs3)[nH]n2)C1 (stereo not drawn)	.	.	.	.	.	3%
O=C(O)Cn1c(=O)c2c3c(sc2n(Cc2ccc(F)cc2)c1=O)CCC3	.	.	.	.	.	-18%
COc1ccc(S(=O)(=O)CC(=O)c2cc3cc(Br)ccc3oc2=O)cc1	i	-3%	-21%	1%	-16%	7.9µM*
N#CCSc1nnc2sc3ccccc3n12	i	8%	-4%	-10%	0%	2%
COc1cc(/C=C(\C#N)c2nc3ccccc3[nH]2)ccc1OCc1ccccc1F	.	.	22µM*	.	?	-9%
O=C(NCc1ccco1)c1cc2cc(Br)ccc2[nH]1	.	.	.	.	.	32µM*
SMILES	pAkt inh	S-ASM inh	Vif-A3F inh	TSG101-PTAP inh	Vif-A3G inh	12-LOX inh
CC(C)C(=O)Nc1cccc(C(=O)Nc2ccccc2C(=O)O)c1	-114%*	5%	2%	-4%	2%	-2%
C=CCSc1nnc(N2C(=O)C(O)=C(C(=O)c3ccco3)C2c2ccccc2F)s1 (stereo not drawn)	i	-5%	?	-10%	-19%	0.63µM*
CC(=O)NC(NC(C)=O)c1ccncc1	.	.	.	.	.	-53%
O=c1[nH]c(Nc2ccccc2)cc2ccccc12	i	294%	-14%	-11%	-25%	?
COc1ccc(C2(c3ccc(O)cc3O)CC(c3ccccc3Cl)NC(=S)N2)cc1 (stereo not drawn)	i	8%	-18%	-8%	-29%	18µM*
C=CC(=O)NCC1OCCc2ccccc21 (stereo not drawn)	i	-2%	9%	0%	-1%	?
O=C(CN1C(=O)/C(=C/c2ccco2)SC1=S)Nc1ccc(O)c(C(=O)O)c1	i	6%	3%	-4%	2%	?
Cc1cc(Br)cc(Cl)c1OCC(=O)NCc1cccc(NC(=O)C2CC2)c1	.	.	.	.	.	-27%
COC(=O)c1c(NC(=S)NNS(=O)(=O)c2ccc(OC)cc2OC)sc2c1CCCCCC2	i	-15%	4%	-3%	0%	i
CC(C)c1noc(CN2CCN(C(=O)N3CCCCC3)CC2)n1	.	.	.	.	.	-2%
NC(=O)CO[C@@H]1CO[C@H]2[C@@H]1OC[C@@H]2NC(=O)Nc1cccc2ccccc12	.	.	.	.	.	-5%[176 µM]
COc1cc(/C=C2\CC(C(C)(C)C)C/C(=C\c3cc(OC)c(OC)c(OC)c3)C2=O)cc(OC)c1OC (stereo not drawn)	i	?	?	-5%	8.9µM*	0%
Cc1cc(C)c2oc(-c3ccc(C)c(NC(=O)/C=C/c4ccco4)c3)nc2c1	.	.	-5%	.	1%	50µM*
COc1cc(/C=C/C(=O)C2C(=O)C=C(C)OC2=O)cc(Cl)c1OC(F)F (stereo not drawn)	.	.	.	.	.	14µM*
O=C(Nc1nonc1-c1ccc(Cl)cc1)c1ccc(Cl)cc1	.	.	.	.	.	3%
Cn1c(=O)c2cc(NC(=S)NC3CC3)ccc2n1C/C=C/c1ccccc1	i	.	.	.	0%	?
COc1ccccc1C(CNC(=O)C1CCN(S(=O)(=O)c2ccc3c(c2)CCC3)CC1)N(C)C (stereo not drawn)	.	.	.	.	.	-9%
CCNC(=S)Nc1ccc(OCc2nc3ccccc3s2)cc1	i	-6%	-17%	-4%	-3%	45µM*
CC(OC(=O)c1cc(-c2ccco2)nc2ccccc12)C(=O)NC(=O)NC(C)(C)C (stereo not drawn)	.	.	.	.	.	8.9µM*
COc1ccc(-c2nc(CSCC(=O)NCC(C)C)co2)cc1	.	.	.	.	.	8%
NC(=O)COC(=O)c1cc(-c2ccco2)nc2ccccc12	i	466%	-3%	-1%	8%	28µM*
Cn1c(=O)c2c(=O)cc(NNC(=O)CC#N)[nH]c2n(C)c1=O	i	3%	-1%	-2%	5%	?
C/C(=N/Nc1ccc([N+](=O)[O-])cc1)c1ccc(C)cc1C	i	-18%	-17%	2%	-12%	?
COc1cccc(C2CCN(Cc3cn(-c4ccccc4)nn3)C2)c1OC (stereo not drawn)	.	.	.	.	.	-5%
O=S(=O)(O)c1cccnc1SCc1ccccc1	i	11%	7%	2%	-1%	?
CCN(CC)S(=O)(=O)c1ccc(Cl)c(NC(=S)NC(=O)C2CCCC2)c1	i	-5%	0%	-7%	4%	16µM*
